These results are taken from PubChem BioAssay AID720650 (Broad Institute, 2013).

The assay is described as follows: C difficile toxins, biochemical counterscreen, UDPG substrate absence, confirmatory dose response (AID 720650). In general terms: A counterscreen serves to expose hits that act by an unwanted route or on another target.

Unmarked numbers belong to inactive results. Active and inactive are the calls of the source. No rule for the calls is given here.

A word on the AC50: it is the concentration giving half of the maximal activity seen. Regarding `Cc1ccc(-c2cc(C(=O)OC3CCOC3=O)c3ccccc3n2)c(C)c1` (stereo not drawn), the AC50 result was “inactive”.

As to `Cc1[nH]c(-c2ccc(F)cc2)cc1C(=O)N1CCN(c2ccccc2)CC1`, the AC50 result was “inactive”.

For the compound `O=C(NC(=S)Nc1ccc(O)cc1)c1ccccc1Cl`, the AC50 is 13.3 µM (active).

Take `CCOc1ccc(S(=O)(=O)NCCC(=O)NCc2ccccn2)cc1`: the AC50 result was “inactive”.

Consider `COc1ccc(C(=O)Nc2ccc3c(c2)C(=O)N(C)[C@@H]2CC[C@H](CC(=O)NCC4CC4)O[C@@H]2CO3)cc1`, for which the AC50 result was “inactive”.

With `O=C(O)C1C(=O)NCC1c1ccccc1` (stereo not drawn), the AC50 result is “inactive”.

Turning to `COc1ccc(/C=C\c2onc(C)c2S(=O)(=O)N2CCC(C(=O)NCCC(C)C)CC2)cc1`, the AC50 result was “inactive”.

On to `CCS(=O)(=O)c1ccc2oc(Nc3ccc(C(C)(C)C)cc3)nc2c1`, for which the AC50 result is “inactive”.

For the compound `CCNC(=O)C[C@H]1CC[C@@H]2[C@H](COc3ccc(NC(=O)c4ccc5c(c4)OCO5)cc3C(=O)N2C)O1`, the AC50 is more than 42 µM.

Take `Nc1ccc2c(c1)[nH]c(=O)c1cc(N)ccc12`: the concentration at half-maximal activity (AC50) is 13 µM (active).

Take `CNC(=O)C1CCN(S(=O)(=O)c2c(C)noc2/C=C/c2ccc(OC)cc2)CC1`: the AC50 entry is “inactive”.

As for `CCN(CC)S(=O)(=O)c1cc(C(=O)Nc2cccnc2Cl)ccc1Cl`, the AC50 result was “inactive”.

On to `O=C(c1ccccc1)c1coc2ccc(O)c(Cl)c12`, for which the AC50 is 12.7 µM (active).

On to `Oc1ccc(Nc2nc(Cl)nc(NCc3ccco3)n2)cc1`, for which the AC50 entry is “inactive”.

With `CN(C)CCNc1ccc(CO)c2sc3ccc(O)cc3c(=O)c12`, the AC50 is 6.06 µM (active).

As to `COc1ccc(NC(=O)c2cc(S(=O)(=O)N3CCc4ccccc43)cn2C)cc1OC`, the AC50 result is “inactive”.

For the compound `Cc1cc(C)nc(NC(N)=NCCc2ccccc2)n1`, the AC50 was more than 39 µM.

As for `COCCN(C(=O)C(C)C)c1nnc(-c2ccc(C(C)(C)C)cc2)s1`, the AC50 result was “inactive”.

`O=C(COc1ncnc2ccccc12)NCCc1ccc(F)cc1`: the AC50 result is “inactive”.

As for `O=C(c1ccc2c(c1)N(Cc1ccccc1)C(=O)c1ccccc1S2)N1CCCC1`, the AC50 is 16.2 µM (active).

For `O=c1oc(-c2ccc(Br)cc2)nc2ccccc12`, the AC50 entry was “inactive”.

As for `COc1ccccc1C(=O)Nc1cccc(Oc2c(F)c(F)c(F)c(F)c2F)c1`, the AC50 is more than 39 µM.

Consider `COCCNc1oc(/C=C/c2ccccc2)nc1C#N`, for which the AC50 entry was “inactive”.

With `CCc1ccccc1NC(=O)CN1CCN(CC(=O)NCc2ccc(Cl)cc2)CC1`, the AC50 result is “inactive”.

Take `COc1cccc(Oc2ccc3nnc(C(F)(F)F)n3n2)c1`: the AC50 result is “inactive”.

Regarding `CC1(C)Cc2nc(Cl)c(C#N)cc2CO1`, the AC50 is more than 39 µM.

For the compound `CC(C)c1cc(CN2CCN(Cc3ccc(F)c(F)c3)C(CCO)C2)[nH]n1` (stereo not drawn), the AC50 entry was “inactive”.

Regarding `COc1cccc2sc(NNC(=O)C3COc4ccccc4O3)nc12` (stereo not drawn), the AC50 was 0.972 µM (active).

`CCC(=O)Nc1ccc2c(c1)OC[C@H](C)N(C(=O)NC(C)C)C[C@H](C)[C@H](OC)CN(C)C2=O`: the AC50 result was “inactive”.

With `Cc1ccc(CSc2nc3nc(C)cc(C)c3c(=O)[nH]2)cc1`, the AC50 result was “inactive”.

In the case of `COC(=O)c1sc2nc(SCc3ccccc3C)n(N)c(=O)c2c1C`, the AC50 result was “inactive”.

As for `O=C(OCC(=O)N1CCCCC1)c1ccccc1SCC(=O)N1CCCCC1`, the AC50 entry is “inactive”.

As for `CC(/C=N/n1c(-c2ccncc2)n[nH]c1=S)=C\c1ccco1`, the AC50 result was “inactive”.

Turning to `CCOc1ccc(NC(=O)c2ccc(CC)s2)c([N+](=O)[O-])c1`, the AC50 result is “inactive”.

As to `COc1cc(/C=N/NC(=O)CCN2CCCCC2)ccc1O`, the AC50 result was “inactive”.

For `COc1ccc(-c2nc(N)ncc2-c2ccccc2OC)c(O)c1`, the AC50 entry is “inactive”.

Regarding `CC1CCCN(C(=S)Nc2ccc(F)cc2)C1` (stereo not drawn), the AC50 entry was “inactive”.

Take `COc1ccc(-c2ccc(OC(=O)NC3CCS(=O)(=O)C3)cc2)cc1` (stereo not drawn): the AC50 is 12.6 µM (active).
